Legend:
[1] = target: T1, Aspartate--tRNA(Asp/Asn) ligase (Mycobacterium tuberculosis (strain ATCC 25618 / H37Rv)) (UniProt P9WFW3); test: Assay for Asp RNA synthetase-1 from Mycobacterium tuberculosis; type: functional; set-up: scale not given: direction of the effect not stated beside the values; details: 30 µM; further: in the data most compounds retested in dose-response had high values
T1 sequence (whole entry): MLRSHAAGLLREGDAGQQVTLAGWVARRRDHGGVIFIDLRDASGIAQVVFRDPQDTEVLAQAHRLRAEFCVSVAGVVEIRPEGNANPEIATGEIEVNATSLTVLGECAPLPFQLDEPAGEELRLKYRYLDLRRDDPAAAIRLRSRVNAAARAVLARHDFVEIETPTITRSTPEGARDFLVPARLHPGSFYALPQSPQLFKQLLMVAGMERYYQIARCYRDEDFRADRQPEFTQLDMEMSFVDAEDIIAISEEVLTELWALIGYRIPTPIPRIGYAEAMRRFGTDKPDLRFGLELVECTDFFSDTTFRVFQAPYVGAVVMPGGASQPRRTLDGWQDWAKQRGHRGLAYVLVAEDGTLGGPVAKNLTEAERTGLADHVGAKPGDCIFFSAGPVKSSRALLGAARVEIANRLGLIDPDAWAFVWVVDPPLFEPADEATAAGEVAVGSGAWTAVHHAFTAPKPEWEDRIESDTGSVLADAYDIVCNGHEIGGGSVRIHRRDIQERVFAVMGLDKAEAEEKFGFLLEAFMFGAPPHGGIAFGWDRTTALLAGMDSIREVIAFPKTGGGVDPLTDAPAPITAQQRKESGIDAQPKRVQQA

[2] = target: Shiga toxin 2 (Escherichia coli O157:H7) (UniProt P09385+P09386); test: E. coli 0.157:H7 Shiga Toxin SOP - stx2 screening assay; type: functional; set-up: scale not given: direction of the effect not stated beside the values; details: 30 µM

SMILES	Percent Effect [1]	Percent Effect [2]
O=C(CN(C1=NCCCC1)c1ccccc1)c1ccccc1	2.67%	-26.2%
Cc1nn(C)c(C)c1C1CCCN1C(=O)c1ccc(CN(C)C)cc1 (stereo not given)	-2.88%	-14%
Cc1nc(N(C)C)nc2c1COCC21CCN(C(=O)NC(C)C)C1 (stereo not given)	2.63%	-1.42%
COc1cc(NC(=O)c2cc(C)sc2C)c(C(=O)N(C)C)cc1OC	7.46%	-44.2%
O=C(NCCc1cccs1)[C@H]1CO[C@H]2CCNC[C@H]2C1	2.09%	2.12%
NC(=O)CSCC(=O)N1CCc2cc(Cl)cc(Cl)c2C1	12.7%	-44.7%
CN(C)c1cc(CNC(=O)Nc2ccc(S(C)(=O)=O)nc2)ccn1	-1.23%	-117%
CC1CCCN(CCNC(=O)c2cncnc2C(C)C)C1 (stereo not given)	0.418%	-17.1%
CCc1ccc(C(=O)N2CCN(CCS(C)(=O)=O)CC2)o1	-3.52%	24.9%
COCCC(=O)N1C[C@@H]2COC[C@]2(COCc2cccnc2)C1	2.14%	-6.81%
Cc1cc(N2CCC(N(C)C(=O)Nc3ccccc3)CC2)nc(C)n1	7.13%	-20.7%
Cc1ccc(N2CCC3(CCN(C(N)=O)CC3)CC2)nn1	2.03%	-2.18%
CCc1nc(C2CCCN2C(=O)c2ccc3c(c2)nnn3CC)no1 (stereo not given)	-5.04%	1.14%
CC1CCN(S(=O)(=O)c2cccn(CC(=O)NC3CCCC3)c2=O)CC1	-2.16%	1.09%
CC(=O)NCCNC(=O)c1cnc(-c2ccccc2)nc1	4.64%	-11.3%
CN(CC(=O)N1CCCC1c1cnn(C)c1)c1ccc(Cl)cn1 (stereo not given)	-2.16%	29.7%
FC(F)(F)Cn1ccnc1CN1CCOC(Cn2cccn2)C1 (stereo not given)	1.38%	8.38%
Cc1ncc(CNC(=O)c2nn(C)c3c2CS(=O)(=O)CC3)s1	-7.14%	-24.6%
Cc1ccc(CN2CC(C(=O)N3CCCC3)C3(CCOCC3)C2)s1 (stereo not given)	10.8%	-7.63%
CCNC(=O)c1ccc(CNCc2c(C)nn(C)c2N(C)C)cc1	-0.75%	-25.7%
CC(C)(O)CN1CCN(C(=O)c2cc(Cl)cc3cccnc23)CC1	-3.59%	-18%
CSc1ccc(C(CNC(=O)C2CC2)N2CCc3sccc3C2)cc1 (stereo not given)	-0.15%	11.2%
CC(=O)NCC(=O)N1CCn2cc(CN3CCN(C)CC3)nc2C1	1.6%	-27.6%
Cc1ccc(CNC2CCN(CCc3ccncc3)CC2)s1	-2.55%	-53.8%
O=C1CC(c2ccncc2)C2(CCN(CCO)CC2)N1 (stereo not given)	-1.48%	-4.07%

SMILES	Percent Effect [1]	Percent Effect [2]
Cc1ccc(=O)n(CC2(O)CCN(Cc3cc(C)c(O)c(C)c3)CC2)n1	-3.32%	-78.5%
O=C1[C@H]2CN(c3ncccn3)C[C@H]2CN1Cc1ccncc1	0.211%	-21.9%
CC(C)OCC(=O)N1CCCN(Cc2ccc(C#N)cc2)CC1	-0.7%	27.2%
Cc1ccn(-c2ccccc2NCc2cccnc2C)n1	-3.62%	0.821%
Cc1occc1C(=O)N1CCc2ncnc(-c3cnn(C)c3)c2CC1	-0.55%	-3.59%
CN(Cc1cnn(C)c1)C(=O)NCc1nnc2n1CCC2	-10.2%	4.62%
CCN(C(=O)COC)C(c1cccnc1)c1ccc2c(c1)CCO2 (stereo not given)	2.07%	-29.4%
COc1ccc(OC)c(C2CCN(Cc3nc(C)n4ccccc34)C2)c1 (stereo not given)	-1.14%	10.1%
Cn1cnnc1S(=O)(=O)C1CCN(S(=O)(=O)C2CC2)CC1	-0.604%	-7.38%
CC(C)c1ncc2c(n1)CN(Cc1cccc(OCC(N)=O)c1)CC2	3.81%	12.8%
Cc1nn(C)c(C)c1CC(=O)N1CCC(N(C)c2cccnn2)CC1	-4.15%	27.2%
Cc1nn(C)cc1-c1cc(C(F)(F)F)c2c(C)nn(CC(=O)O)c2n1	4.84%	34.1%
COCCC1(CO)CCCN(Cc2ccc(F)c(C)c2)C1 (stereo not given)	6.95%	15.6%
COc1cc(C)nc(N2CCN(C(=O)c3ccc(Cl)o3)CC2)n1	0.508%	20%
COc1ccc(C(N)c2cccc(S(C)(=O)=O)c2)cc1 (stereo not given)	-2.54%	-7.65%
CCN1CC(C(=O)N2CCC(Oc3ccccc3Cl)CC2)CC1=O (stereo not given)	2.64%	-34.4%
Cn1ncc2c1C(COCC1CC1)CN(Cc1nccs1)C2 (stereo not given)	11.3%	-37.3%
O=C1[C@@H]2CCN(Cc3ccncc3)C[C@@H]2OCCN1c1ccccc1	-1.46%	-5.4%
Cc1ccc(CN2CC[C@H]3C[C@@H](c4nc(C5CC5)cs4)O[C@@H]3C2)o1	11.7%	-16.4%
CC(O)CN1CCN(C(=O)c2ccn(-c3cccc(Cl)c3)n2)CC1 (stereo not given)	-5.25%	7.58%
Cc1nn(C)c(Cl)c1C(=O)NCC(c1ccsc1)N(C)C (stereo not given)	-6.11%	-7.76%
COc1c(CNCc2ccc(CN(C)C)cc2)c(C)nn1C	2.29%	-30.1%
O=C(c1ccc(F)cc1)N1C[C@H]2CCC[C@@]2(COCc2ccccn2)C1	9.3%	3.92%
CNC(=O)CCCNCc1c(C)nn(C)c1N(C)C	2.12%	-15.3%
CCn1nc(CC(C)C)cc1C(=O)NCCn1cccc1	3.71%	-3.77%
